The test concerns RARa homodimer (NR concentration 270 nM). The test can be described thus: PBM binding z-score (relative to random genomic background probes); higher = stronger binding; sequences stand for … in GC…GCGATTGACAGCGTAGAATGAAGG
In a few lines:
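Custom Agilent 4×180K protein-binding microarrays carried double-stranded probes. Their 34-nt variable regions held direct-repeat seeds, single-nucleotide variants, half-site ablations and random human genomic background sequences. Arrays were incubated 1 h with ligand-free nuclear receptor dimers in PBS pH 7.4, 2% milk, 0.02% Triton X-100, 1 mM DTT, 0.2 mg/mL BSA and 0.4 mg/ml salmon testes DNA. Antibodies against each partner (one per run) detected binding, and scanned fluorescence was regression-normalized. Binding z-scores use random background probes as reference.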
Sequence AGTCGAAGTTCACTAGGTAACGTAAGATTCAGCT returned a PBM binding z-score of 0.371.

GCTAGTTGGTCCGTAAAAGGTCACACACCGGTCG yielded a PBM binding z-score of 1.86.

As to CGAACTAGGTCAGAACAGGACAGTGAAGGATGAT, the PBM binding z-score was 0.693.

For the sequence CGAAATAGGTCAGAACAGGACAGTGAAGGATGAT, the PBM binding z-score was found to be 1.05.

Regarding TAGCCTAGGTCATTCTGGGGCCAGTATAGAAAGC, the PBM binding z-score was -0.372.

In turn, ATACCAAGGTGATCGTGACGTCGTTGATACTAAC yielded a PBM binding z-score of 0.899.

Consider CGTCCAAGGTCAAGGTTAGTGAAAGAGACTCGAA, for which the PBM binding z-score was found to be 0.992.

In turn, TCGAGTAGGTTAGTCGGGGGATTCAGCCAACATA had a PBM binding z-score of 0.264.

GCTCGGAGGGCAAGGTCAGAGCTTTGTCCGTAGA showed a PBM binding z-score of -0.775.

Consider CCGAGTAGGTTATGGGGCATTCATGCAACGGTGA, for which the PBM binding z-score was determined as 0.24.

ACTAGCAGTCCAAGGGTCACTCAAGATTAGTCCG displayed a PBM binding z-score of -0.132.

The sequence ATCGAAAGGTCCTGAGGTGAGTATACAGAAAGGC had a PBM binding z-score of 0.0282.

AGTCAAAGTTCACTTGGTAACGTAAGATTCAGCT: the PBM binding z-score worked out at 0.876.

Sequence TCTAGCACGCCAGAGGGTCACTCAAGAGGTACGG gave a PBM binding z-score of -0.679.

For the sequence CCAACTAGGTCAAGGTCAAAGTCGGTTTGTGCCA, the PBM binding z-score worked out at 3.41.

Sequence TCAGACAGGTGAAGGTAACACAGGTACGCAGTCG gave a PBM binding z-score of 0.787.

In the case of TTACCAAGGTGAGCTGAGGTCGTCGATCCAACTC, the PBM binding z-score was -0.863.

TCATATAGGTAAATGCTAGGTGAGAGTCCGATCT gave a PBM binding z-score of 0.662.

TCTTGTAGATTAAAGGTTAAGAAAGCCGAAGCCT showed a PBM binding z-score of 1.4.

TCAGACAGGTGCAGGTAACTCAGGTACGCAGTCG returned a PBM binding z-score of -0.372.

CGTCAAAGTTCAACTAAAGTAACGTAAAGCACGC came in with a PBM binding z-score of 2.17.

Sequence AATACAGGGTCACTAGGCCAGACTAGGTACGAAT showed a PBM binding z-score of 0.731.

Consider TTACCATGGTGAGCTGAGGTCGTTGATCCAACTC, for which the PBM binding z-score is -0.905.

CAGCCTAGGTCAGGGCCAGTAAAGGAGGAACGTT gave a PBM binding z-score of 0.335.

TCTTGTAGATCAATAGAGTTTAAGAAAGTGCGCT displayed a PBM binding z-score of 0.0115.

TCGAGGAGGTTACCAATGGGGCATTCAGCTTTCT had a PBM binding z-score of -0.136.

CGTCCAAGGTCAGAGATGTCAGTGAATGCCGAGT: the PBM binding z-score is 0.429.

Sequence CACACTAGGTCACGAAAGGTCAAAGTCGAATGAC returned a PBM binding z-score of 2.46.

Take GATACAGGGTCAGCTAGAGGCAAGAGTATGGAAA: the PBM binding z-score came out at 0.136.

For the sequence CGAACTAGGTCACAACAGGACAGTGAAGGATGAT, the PBM binding z-score turned out to be 0.573.

Sequence ATATGTAGGTTTAGGGTCATTCAGGTTGGTTCGC showed a PBM binding z-score of 2.17.

Regarding CCGACTGGGGCAAGGTTAGCATAACGCACAGCCA, the PBM binding z-score is -0.606.

CGTCCAAGGTCATCGGAGGTCAGTGAAGACAGAT showed a PBM binding z-score of 3.02.

TCTCGGAGGACACGAAAGGTCAGAGTTCGACATC had a PBM binding z-score of 1.69.

CCTACTGGCCCACGAAAGGTCATTGATTCAGTGA gave a PBM binding z-score of 2.79.

Sequence TCATATAGGTAAAGGCGAAAGTCGAACGATATGA showed a PBM binding z-score of 0.504.

Turning to CAAACTAGGTCAGAGAGGTCAAAGTCCGTGCGTA, the PBM binding z-score was 2.07.

TAGCCTAGGTCAGATCGGGCCAGTATCCGCTATA had a PBM binding z-score of -1.32.

Take CTCGAAAGGCCGGTTGAGGTGAGTATACGGATAA: the PBM binding z-score was -1.14.

These data come from the supplement of paper PMC6555819.
